# Laboratory results reported in the supplement of paper PMC12669032.
# Several values for one entry are separate records, joined by “and”; a condition that tells them apart may be missing. Equal entries are not always repeated. Values without a mark were called inactive.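 How the source made its calls: active = AUC reduced over 20% with Padj below 0.05 in at least 2 of 3 replicates; inactive = otherwise.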
# Legend:
# Test in all cases: growth AUC relative to DMSO control (median of replicates) (fraction); higher = more growth (less inhibition), active = hit call of the paper
# Details in all cases: 20 µM; 24 h
# Coprococcus comes = test system: Coprococcus comes
# In short: (§1)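 OD600 was recorded every hour for 24 h in anaerobic monocultures of gut bacteria kept at 37 °C in mGAM, seeded at OD600 0.05 and given 20 µM compound in 1% DMSO. The area under each growth curve was scaled to the plate median of solvent-only wells, or to row and column medians for the industrial chemical plate. Before this step, the minimum OD was set to 0. Reported values are medians of three biological replicates run on separate days.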
# Escherichia coli ED1a = test system: Escherichia coli ED1a
# In short: as §1
# Escherichia coli IAI1 = test system: Escherichia coli IAI1
# In short: as §1
# Eubacterium rectale = test system: Eubacterium rectale
# In short: as §1
# [1] = test system: Fusobacterium nucleatum subsp. animalis
# In short: as §1
# Lactobacillus gasseri = test system: Lactobacillus gasseri
# In short: as §1
# Lactobacillus paracasei = test system: Lactobacillus paracasei
# In short: as §1
# Odoribacter splanchnicus = test system: Odoribacter splanchnicus
# In short: as §1
# [2] = test system: Parabacteroides distasonis
# In short: as §1
# Parabacteroides merdae = test system: Parabacteroides merdae
# In short: as §1
Compound,growth AUC (Coprococcus comes),growth AUC (Escherichia coli ED1a),growth AUC (Escherichia coli IAI1),growth AUC (Eubacterium rectale),growth AUC [1],growth AUC (Lactobacillus gasseri),growth AUC (Lactobacillus paracasei),growth AUC (Odoribacter splanchnicus),growth AUC [2],growth AUC (Parabacteroides merdae)
CCS(=O)(=O)c1cccnc1S(=O)(=O)NC(=O)Nc1nc(OC)cc(OC)n1,0.968,1,0.999,0.943,0.912,1.01,0.996,0.897,1.02,0.993
CCSCCSP(=S)(OC)OC,1.1,1.01,1,0.899,1.05,1.06,1.01,1.07,1.05,0.988
CNC(=O)Oc1cccc2c1OC(C)(C)C2,1.02,1.04,0.985,1.02,1.07,0.946,0.994,1.06,0.992,1
O=[N+]([O-])C(Br)(CO)CO,0.925,1,0.987,0.949,1,0.958,0.999,1,1.03,0.998
Oc1c(Cl)c(Cl)cc(Cl)c1Cl,0.971,0.917,0.746 (active),0.947,0.923,0.936,1.02,0.666 (active),0.637 (active),0.786
CCC(C)(c1ccc(O)cc1)c1ccc(O)cc1,1.01,1,1.01,0.882,1.04,1,0.989,0.872,0.743,0.968
N#Cc1c[nH]cc1-c1cccc2c1OC(F)(F)O2,1.05,0.969,0.978,0.857,0.888,0.866,0.908,0.985,0.759 (active),0.88
CC(C)(C)c1ccc(CCOc2ncnc3ccccc23)cc1,0.98,0.976,0.973,0.905,0.887,0.924,0.942,0.834,0.795 (active),0.934
O=C1C(Cl)=C(Cl)C(=O)C(Cl)=C1Cl,1.02,1.03,1.02,0.844,1.01,0.973,1.01,0.912,1.04,0.927
CN(C)C(=O)Nc1cccc(OC(=O)NC(C)(C)C)c1,0.974,0.995,0.972,1.19,1.07,0.934,0.934,0.551 (active),1.01,0.959
O=S(=O)(c1ccc(O)cc1)c1ccc(O)cc1,0.974,1.05,1.02,0.972,0.977,0.963,0.953,0.914,0.878,0.974
COC(=O)/C(C)=C/OP(=S)(OC)OC,0.989,0.987,0.97,0.95,1.01,1.06,1.07,0.95,1.03,0.999
OC(c1ccc(Cl)cc1)(c1ccc(Cl)cc1)C(Cl)(Cl)Cl,1.01,0.998,1.03,0.805,0.977,0.162 (active),1.01,0.687 (active),0.0387 (active),0.777 (active)
COC(=O)Nc1nc2ccccc2[nH]1,1.05,1.04,1.01,0.854,1.03,1.14,0.862,0.997,1.03,0.981
CC(C)c1ccc(NC(=O)N(C)C)cc1,0.979,0.972,0.97,1.05,1.07,0.934,0.98,1.12,0.998,0.935
CN(C)C(=S)SSC(=S)N(C)C,0.833,0.973,0.973,0.83,1.09,0.875,1.02,0.0343 (active),0.928,0.852
O=C(O)c1ccc(=O)[nH]c1,0.999,0.99,1.03,0.976,0.982,0.972,0.987,0.985,1.02,0.983
O=C(Nc1ccc(F)cc1F)c1cccnc1Oc1cccc(C(F)(F)F)c1,0.999,0.968,0.965,1.06,0.939,0.891,1.05,1.06,0.962,0.971
O=[N+]([O-])c1ccc2ccc3cccc4ccc1c2c34,0.972,0.988,0.99,0.577 (active),0.401 (active),0.99,1.02,0.0656 (active),0.579 (active),0.495 (active)
CCCN(CCC)C(=O)SCc1ccccc1,1.01,1.01,0.985,1.09,1.01,1.02,0.963,1.08,0.89,0.998
CNc1nc(C)c(C)c(OC(=O)N(C)C)n1,0.998,1.01,0.957,1.05,1.09,1.03,0.971,0.985,1.01,0.998
COC(C)(C)CCCC(C)C/C=C/C(C)=C/C(=O)OC(C)C (stereo not given),1.01,1.01,1,0.831,1,1.04,1.04,0.999,1,1
CCNc1nc(Cl)nc(NC(C)(C)C)n1,0.995,0.977,1.01,1.07,0.975,0.947,1.03,1.01,0.992,0.979
CCC(C)c1cc([N+](=O)[O-])cc([N+](=O)[O-])c1O (stereo not given),0.884,0.935,0.924,0.939,0.737,0.959,0.925,0.799 (active),0.841,0.929
CCOC(=O)COc1cc(-c2nn(C)c(OC(F)F)c2Cl)c(F)cc1Cl,0.979,0.995,0.971,1.13,1.12,0.996,1.01,1,1.02,1
CCCCC(C#N)(Cn1cncn1)c1ccc(Cl)cc1 (stereo not given),1.02,0.966,0.97,1.01,1.02,0.965,0.916,1.04,1.02,0.988
O=S1OC[C@@H]2[C@H](CO1)[C@]1(Cl)C(Cl)=C(Cl)[C@@]2(Cl)C1(Cl)Cl (stereo not given in full),0.959 and 0.955,0.995 and 0.982,0.985 and 1.03,1.07 and 0.951,0.927 and 0.887,0.974 and 0.906,1.05 and 1.01,0.949 and 0.879,0.98 and 0.937,0.977 and 0.917
Cc1cc(Cl)ccc1OCC(=O)O,1.02,1.02,1,0.984,1.07,1.05,1.04,1.05,1.01,1.04
